SUMO Mot1 rescue – inhibitors of SUMOylation pathway: yeast Mot1-301 growth rescue; growth rescue, % at 18.8 µM; actives 1% (n = 320,000); S. cerevisiae Mot1-301 growth rescue, ATP luminescence, 38.5C; percent above DMSO median, 100 means doubled;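 active = every valid replicate shows activation above 250% relative to neutral control wells; inactive = the rest, any valid replicate at or below 250%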
tim10-1 inh – tim10-1 yeast growth inhibition. S. cerevisiae tim10-1 ts strain growth, BacTiter-Glo, 24 h. inhibition, % at 20 µM. actives 2.2% (n = 330,000). AID 463190;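 active = inhibition of at least 40%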;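 note: mutant grown at 25 °C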
PfHsp90 yeast 2 – growth inhibition of yeast expressing Plasmodium Hsp90. inhibition, % at 9.4 µM. actives 0.32% (n = 310,000). AID 504621. S. cerevisiae expressing PfHsp90, BacTiter-Glo ATP, 48 h; yeast lacking PDR1 and PDR3 efflux regulators;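 active = every replicate shows inhibition above about 80%, whatever the replicate mean, limit read from the data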
TIM10 inh – inhibits growth of TIM10 yeast strain; actives 1.4% (n = 330,000); inhibition, % at 10 µM; S. cerevisiae TIM10 strain growth, BacTiter-Glo luminescence, 24 h;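 active = inhibition of 40% or more at the single tested concentration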;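 note: wild-type TIM10 isogenic control strain grown at permissive 25 °C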
tim23-1 inh – inhibits growth of tim23-1 mutant yeast | S. cerevisiae tim23-1 growth, BacTiter-Glo luminescence, 24 h | inhibition, % at 20 µM | actives 1.3% (n = 330,000) | AID 463212;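 active = growth inhibition of the mutant yeast at or above 50%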;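 note: temperature-sensitive mutant grown at 25 °C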
tim10-1 confirm – tim10-1 yeast growth inhibition, confirmed | shares compounds with tim10-1 inh | S. cerevisiae tim10-1 ts strain growth, BacTiter-Glo, 24 h | inhibition, % at 20 µM | actives 56% (n = 7,400);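 active = inhibition of yeast growth at or above a set limit in either of two repeat tests at 20 µM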;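 note: tim10-1 mutant grown at permissive 25 °C to find synthetic lethal compounds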
tim10 confirm – confirmation of TIM10 yeast growth inhibitors. shares compounds with TIM10 inh. S. cerevisiae tim10 strain growth, BacTiter-Glo luminescence, 24 h. actives 63% (n = 4,600). inhibition, % at 10 µM;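 active = inhibition of yeast growth at or above a set limit in either of two replicates at 10 µM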; note: this counterscreen used the strain with wild-type TIM10
Large screens that a line does not name were inactive (follow-up assays come after a bar, where shown). Sampled rows, rich in hits. Any-hit rate of the full collection: about 4.4%.

OC1CCC(NC(=S)Nc2ccc(SC(F)F)cc2)CC1 (centres undefined)	none
COc1ccc(/C=C/C(=O)c2ccc(O)cc2)cc1	none
Cc1ccc(NC(=S)NCc2ccc3[nH]c4c(c3c2)CCCC4)cc1	tim10-1 inh 47, TIM10 inh 46 | tim10-1 confirm 29 | tim10 confirm inactive
COc1cccc(/C=N/Nc2ncnc3scc(-c4ccccc4)c23)c1OC	tim10-1 inh 46, TIM10 inh 40 | tim10-1 confirm 43 | tim10 confirm 31
O=C(O)c1ccc(Nc2ncnc3scc(-c4ccccc4)c23)cc1	none
Cc1cccc(C(=O)NC(=S)Nc2ccc(Cc3ccncc3)cc2)c1	tim10-1 inh 48, TIM10 inh 46 | tim10-1 confirm 31 | tim10 confirm 34
O=S(=O)(CCN(CCS(=O)(=O)C(F)(F)F)CC1CCCO1)C(F)(F)F (centres undefined)	tim10-1 inh 50, TIM10 inh 45 | tim10-1 confirm 41 | tim10 confirm inactive
CCOC(=O)c1c(N2C(=O)C=CC2=O)sc(C)c1C	tim10-1 inh 47, PfHsp90 yeast 2 154, TIM10 inh 77 | tim10-1 confirm 44 | tim10 confirm 72
COc1ccc(O)c(/C=N/Nc2nc(C)cc(-c3ccccc3)n2)c1	tim10-1 inh 43, TIM10 inh 42 | tim10-1 confirm 40 | tim10 confirm 47
COc1ccc(C(=O)NC(=S)Nc2ccc3[nH]c(=O)[nH]c3c2)c(OC)c1	none
Cc1nc(SCC(=O)N(C)C2CCS(=O)(=O)C2)c(C#N)c(C)c1C (centres undefined)	none
CC1Cc2ccccc2N1C(=S)NC(=O)c1ccc(Cl)cc1Cl (centres undefined)	tim10-1 inh 44, TIM10 inh 50 | tim10-1 confirm 46 | tim10 confirm inactive
O=C(COc1ccc(Cl)cc1Cl)NNC(=S)NCc1ccco1	tim10-1 inh 46, TIM10 inh 50 | tim10-1 confirm 37 | tim10 confirm 40
O=C(CSc1n[nH]c(-c2cccs2)n1)N1CCOCC1	none
CCc1cccc(N=c2c([N+](=O)[O-])nn(-c3ccc4c(c3)OCCO4)n2O)c1	tim10-1 inh 48, TIM10 inh 57 | tim10-1 confirm 31 | tim10 confirm 42
FC(F)Sc1ccc(NC(=S)NC2CCCC2)cc1	tim10-1 inh 53, TIM10 inh 59 | tim10-1 confirm 41 | tim10 confirm inactive
O=C(Oc1ccc(=O)n(-c2ccccc2)n1)c1ccc(F)cc1	none
COc1cc(C(=S)N2CCOCC2)cc(OC)c1O	none
O=C(NCC1CC1)c1ccc2c(c1)S(=O)(=O)c1cc(Cl)ccc1C2=O	none
Cc1ccc(C(=O)Nc2ccccc2C(=O)NCc2ccccc2)cc1	tim10-1 inh 47, TIM10 inh 48 (no result: SUMO Mot1 rescue) | tim10-1 confirm 41 | tim10 confirm inactive
O=C(COC(=O)C1CCCC1)NCc1ccc(Cl)cc1	none
O=C(Nc1ccc(-c2nc3ccccc3o2)cc1)c1ccc(N2CCOCC2)c([N+](=O)[O-])c1	none
COc1ccc(CNc2cc(NCCCO)c([N+](=O)[O-])c3nonc23)cc1	none
O=C(Cc1cccs1)N/N=C/c1ccccc1	none
CC(OC(=O)Cn1cnc2c1c(=O)n(C)c(=O)n2C)C(=O)Nc1ccc(Cl)cc1 (centres undefined)	none
COc1ccccc1CNC(=O)COC(=O)c1cccc(S(=O)(=O)N2CCCC2)c1	none
CN(C)CC(C(=O)c1ccccc1)c1ccccc1 (centres undefined)	tim10-1 inh 50, TIM10 inh 51 (no result: SUMO Mot1 rescue) | tim10-1 confirm 57 | tim10 confirm 60
CN(C)C=Nc1ncc2c3ccccc3n(CCN(C)C)c2c1C#N	tim10-1 inh 51, TIM10 inh 76 | tim10-1 confirm 64 | tim10 confirm 75
O=C(N/N=C\c1ccccc1OCc1ccccc1)c1ccco1	tim10-1 inh 43, TIM10 inh 50 | tim10-1 confirm inactive | tim10 confirm 31
CCOC(=O)/C=C/C(=O)OCC(=O)Nc1cccc(Br)c1	tim10-1 inh 47, TIM10 inh 51 | tim10-1 confirm 33 | tim10 confirm 29
Cc1cccc(Cc2c(C)nc3c(C(=O)NCc4ccco4)cnn3c2C)c1	tim10-1 inh 41, TIM10 inh 48 (no result: PfHsp90 yeast 2) | tim10-1 confirm 42 | tim10 confirm 40
CCN(CC)CCn1c2ccccc2c2cnc(N)c(C#N)c21	tim10-1 inh 67, TIM10 inh 86 | tim10-1 confirm 73 | tim10 confirm 86
Cc1cc(C)c(C(=O)COC(=O)c2ccc([N+](=O)[O-])o2)cc1C	none
CCc1ccccc1NC(=O)CCS(=O)(=O)c1ccc(Br)cc1	none
COc1cccc(Nc2nc(-c3cccc(N4C(=O)c5ccccc5C4=O)c3)cs2)c1	none
Oc1ccccc1/C=N/Nc1cccc2cccnc12	tim10-1 inh 41, TIM10 inh 50 (no result: PfHsp90 yeast 2) | tim10-1 confirm 37 | tim10 confirm 35
CC(C)N(C(=S)Nc1ccc(S(=O)(=O)N2CCOCC2)cc1)c1ccccc1	none (no result: PfHsp90 yeast 2)
Cc1ccc(CC(=O)O/N=C(\N)Cc2ccc([N+](=O)[O-])cc2)cc1	tim10-1 inh 73, TIM10 inh 60 | tim10-1 confirm 77 | tim10 confirm 63
Cc1ccc(SC(=O)c2c(C)noc2-c2cc(C)on2)cc1	none
c1ccc(Oc2ccc(-c3ccn[nH]3)cc2)cc1	none
CC(NC(=O)C1CCCN(C(=O)c2ccc(Cl)cc2)C1)c1cccc(C(F)(F)F)c1 (centres undefined)	none
Cc1ccn2c(NC(=O)c3cccs3)c(-c3ccccc3)nc2c1	none
Oc1ccccc1-c1nc(NCCN2CCOCC2)c2ccccc2n1	tim10-1 inh 52, TIM10 inh 50 | tim10-1 confirm 40 | tim10 confirm 32
COC1CCCN(Cc2c(C(=O)N3CCN(C4CCCCC4)CC3)nc3ccccn23)C1 (centres undefined)	none
CC(C)(C)n1[nH]c2c3c(ccc2c1=O)C(=O)c1ccccc1C3=O	tim10-1 inh 45, TIM10 inh 65 (no result: PfHsp90 yeast 2) | tim10-1 confirm 40 | tim10 confirm 57
N/C(Cc1ccc([N+](=O)[O-])cc1)=N\OC(=O)C(c1ccccc1)c1ccccc1	tim10-1 inh 72, TIM10 inh 50 | tim10-1 confirm 73 | tim10 confirm 63
CC1(CC(=O)N/N=C/c2ccc(OCc3ccc(Cl)cc3Cl)cc2)OCCCO1	tim10-1 inh 63, TIM10 inh 49 | tim10-1 confirm 41 | tim10 confirm inactive
CC(C)(C)NC(=O)CN(CCN1CCOCC1)C(=O)CNS(=O)(=O)c1ccc(Cl)cc1	none
CC[n+]1c(/C=C/c2c[nH]c3ccccc23)ccc2cc(C)ccc21	tim10-1 inh 67, TIM10 inh 59 (no result: SUMO Mot1 rescue) | tim10-1 confirm 70 | tim10 confirm 38
O=C(Nc1cnccn1)Nc1ccccc1F	none
CCOc1ccccc1NC(=O)/C(C#N)=C/c1c(C)nn(-c2ccccc2)c1Cl	none
